Laboratory results taken from PubChem BioAssay (NCI).
“And” between values parts separate entries of the source, which are not always exact repeats. Identical values can stand only once. This is part of a sample that, as a whole, favours compounds with a hit. Of some 83,000 tested, about 20% had one in any assay.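 The endpoint reported here, percent growth, reads 100 for growth as untreated, 0 for no net growth and -100 for all cells dead.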 Some structures have more than one record in an assay (separate samples or runs), and their calls can disagree. The source made the active and inactive calls. Rule for the calls: active = growth percent below 10; inactive = the rest.

Tests used:
Assay in all cases: NCI-60 one-dose screen, 48 h (100 = growth as untreated, 0 = no growth, -100 = all killed)
HCT-15 colon = tested on: HCT-15 colon
HT29 colon = tested on: HT29 colon
SNB-75 CNS = tested on: SNB-75 CNS
U251 CNS = tested on: U251 CNS
PC-3 prostate = tested on: PC-3 prostate
SK-MEL-5 melanoma = tested on: SK-MEL-5 melanoma
UACC-62 melanoma = tested on: UACC-62 melanoma
LOX IMVI melanoma = tested on: LOX IMVI melanoma
SK-MEL-28 melanoma = tested on: SK-MEL-28 melanoma
SK-MEL-2 melanoma = tested on: SK-MEL-2 melanoma
EKVX NSCLC = tested on: EKVX NSCLC
SN12C renal = tested on: SN12C renal
UO-31 renal = tested on: UO-31 renal
TK-10 renal = tested on: TK-10 renal
ACHN renal = tested on: ACHN renal
CAKI-1 renal = tested on: CAKI-1 renal
A498 renal = tested on: A498 renal
CCRF-CEM leukemia = tested on: CCRF-CEM leukemia
SNB-19 CNS = tested on: SNB-19 CNS
MOLT-4 leukemia = tested on: MOLT-4 leukemia

Measured: growth

CC(C)(C)c1cc(NC(=O)Cc2ccc(-c3cnc4cc(-c5cnn(CCN6CCOCC6)c5)ccc4n3)cc2)no1
active: HCT-15 colon; 10 µM 9.24% | HCT-15 colon; 30 µM 7.76% | SNB-75 CNS; 10 µM -0.488% | SNB-75 CNS; 30 µM -1.06% | SK-MEL-5 melanoma; 10 µM unless noted 9.52% | LOX IMVI melanoma; 30 µM 8.41% | SK-MEL-2 melanoma; 10 µM -8.73% | SN12C renal; 10 µM 7.01% | SN12C renal; 30 µM 6.88% | UO-31 renal; 10 µM 1.27% | UO-31 renal; 30 µM 3.63% | ACHN renal; 10 µM 5.88% | ACHN renal; 30 µM 8.72% | CAKI-1 renal; 10 µM 1.21% | CAKI-1 renal; 30 µM 3.67% | A498 renal; 10 µM -26.9% | A498 renal; 30 µM -14.9%
inactive: HT29 colon; 10 µM 25.9% | HT29 colon; 30 µM 31.2% | U251 CNS; 10 µM 22.1% | U251 CNS; 30 µM 33.4% | PC-3 prostate; 10 µM 24.7% | PC-3 prostate; 30 µM 23.9% | UACC-62 melanoma; 10 µM 16.3% | UACC-62 melanoma; 30 µM 19.6% | LOX IMVI melanoma; 10 µM 17.7% | SK-MEL-28 melanoma; 10 µM 29.4% | SK-MEL-28 melanoma; 30 µM 30.3% | SK-MEL-2 melanoma; 30 µM 29.7% | EKVX NSCLC; 10 µM 26.9% | EKVX NSCLC; 30 µM 19.1% | TK-10 renal; 10 µM 34.9% | TK-10 renal; 30 µM 40.8% | CCRF-CEM leukemia; 10 µM 15.5% | CCRF-CEM leukemia; 30 µM 10.4%

Cc1[nH]c(-c2nc3ccccc3[nH]2)c(C)c1C(=O)NC(C)C1CCCCC1 (stereo not drawn)
active: HCT-15 colon; 100 µM -80.6% | HT29 colon; 100 µM -38.4% | SNB-75 CNS; 100 µM -98.9% | SNB-19 CNS; 100 µM -94.7% | U251 CNS; 100 µM -64.5% | PC-3 prostate; 100 µM -58.3% | SK-MEL-5 melanoma; 100 µM -99.6% | UACC-62 melanoma; 100 µM -96.5% | SK-MEL-28 melanoma; 100 µM -94.9% | SK-MEL-2 melanoma; 100 µM -81.6% | EKVX NSCLC; 100 µM -84.9% | SN12C renal; 100 µM -89.7% | UO-31 renal; 100 µM -97.8% | TK-10 renal; 100 µM -91% | ACHN renal; 100 µM -90.9% | A498 renal; 10 µM unless noted -93.3% [100 µM] | CCRF-CEM leukemia; 100 µM -72.7% | MOLT-4 leukemia; 100 µM -51.3%
inactive: HCT-15 colon; 10 µM 69% | HT29 colon; 10 µM 94.8% | SNB-75 CNS; 10 µM 79.6% | SNB-19 CNS; 10 µM 86.6% | U251 CNS; 10 µM 96.7% | PC-3 prostate; 10 µM 78.5% | SK-MEL-5 melanoma; 10 µM 80.2% | UACC-62 melanoma; 10 µM 78.1% | LOX IMVI melanoma; 10 µM unless noted 84.7% | SK-MEL-28 melanoma; 10 µM 89.2% | SK-MEL-2 melanoma; 10 µM 87.2% | EKVX NSCLC; 10 µM 93.2% | SN12C renal; 10 µM 86.1% | UO-31 renal; 10 µM 89% | TK-10 renal; 10 µM 103% | ACHN renal; 10 µM 99% | CCRF-CEM leukemia; 10 µM 81.3% | MOLT-4 leukemia; 10 µM 72.4%

O=C(CN1CCN(c2cc3c(cc2F)c(=O)c(C(=O)O)cn3C2CC2)CC1)Nc1ccc(Cl)cc1
7.15% (active) and 16% (inactive): UO-31 renal; 10 µM unless noted
inactive: HCT-15 colon; 10 µM unless noted 83% and 92.3% | HT29 colon; 10 µM unless noted 57.9% and 100% | SNB-75 CNS; 10 µM unless noted 79.7% | SNB-19 CNS; 10 µM unless noted 83.1% and 90.9% | U251 CNS; 10 µM unless noted 44.2% and 102% | PC-3 prostate; 10 µM unless noted 80.1% and 89.1% | SK-MEL-5 melanoma; 10 µM unless noted 71.1% and 83.5% | UACC-62 melanoma; 10 µM unless noted 63.6% and 57.8% | LOX IMVI melanoma; 10 µM unless noted 61.1% and 72.4% | SK-MEL-28 melanoma; 10 µM unless noted 87.1% and 84% | SK-MEL-2 melanoma; 10 µM unless noted 94.8% and 106% | EKVX NSCLC; 10 µM unless noted 93.4% and 92.3% | SN12C renal; 10 µM unless noted 90.1% and 90.6% | TK-10 renal; 10 µM unless noted 86.1% and 127% | ACHN renal; 10 µM unless noted 53.2% and 84.4% | CAKI-1 renal; 10 µM unless noted 67.2% and 77.6% | A498 renal; 10 µM unless noted 68.6% and 45.8% | CCRF-CEM leukemia; 10 µM unless noted 77.4% and 92.6% | MOLT-4 leukemia; 10 µM unless noted 96.5% and 92.7%

CC(=O)Nc1ccc2cc3ccc(NC(C)=O)cc3nc2c1
inactive: HCT-15 colon; 10 µM unless noted 103% and 106% | HT29 colon; 10 µM unless noted 97.3% and 90.1% | SNB-75 CNS; 10 µM unless noted 71.1% and 83.1% | SNB-19 CNS; 10 µM unless noted 79.2% and 73.4% | U251 CNS; 10 µM unless noted 74.3% and 72.3% | PC-3 prostate; 10 µM unless noted 75.1% and 42.4% | SK-MEL-5 melanoma; 10 µM unless noted 92.2% and 105% | UACC-62 melanoma; 10 µM unless noted 82.2% and 85.7% | LOX IMVI melanoma; 10 µM unless noted 89% and 85.9% | SK-MEL-28 melanoma; 10 µM unless noted 110% and 139% | SK-MEL-2 melanoma; 10 µM unless noted 95.9% and 108% | EKVX NSCLC; 10 µM unless noted 80.6% and 78.4% | SN12C renal; 10 µM unless noted 52.6% and 52.2% | UO-31 renal; 10 µM unless noted 79% and 76% | TK-10 renal; 10 µM unless noted 136% and 119% | ACHN renal; 10 µM unless noted 79.1% and 58.4% | CAKI-1 renal; 10 µM unless noted 45.9% and 97.2% | A498 renal; 10 µM unless noted 115% and 113% | CCRF-CEM leukemia; 10 µM unless noted 78.9% and 104%

OC1CCC(Oc2cccc3cnc(Nc4ccc5nc[nH]c5c4)nc23)CC1 (stereo not drawn)
2.98% (active) and 46% (inactive): HT29 colon; 10 µM unless noted
-32.6% (active) and 43.1% (inactive): A498 renal; 10 µM unless noted
-6.41% (active) and 47.6% (inactive): SK-MEL-5 melanoma; 10 µM unless noted
8.29% (active) and 49.1% (inactive): UO-31 renal; 10 µM unless noted
9.42% (active) and 41.1% (inactive): SNB-19 CNS; 10 µM unless noted
-14.6% (active) and 15.4% (inactive): CCRF-CEM leukemia; 10 µM unless noted
-33.9% (active) and 52.7% (inactive): EKVX NSCLC; 10 µM unless noted
-33.7% (active) and 84.8% (inactive): SK-MEL-2 melanoma; 10 µM unless noted
5.3% (active) and 81% (inactive): HCT-15 colon; 10 µM unless noted
6.96% (active) and 46.2% (inactive): TK-10 renal; 10 µM unless noted
-22.7% (active) and 37.5% (inactive): SNB-75 CNS; 10 µM unless noted
inactive: SN12C renal; 10 µM unless noted 10.2% and 38.4% | ACHN renal; 10 µM unless noted 12.8% and 41.9% | CAKI-1 renal; 10 µM unless noted 13.5% and 62.8%
5.62% (active) and 66.4% (inactive): SK-MEL-28 melanoma; 10 µM unless noted
3.19% (active) and 35.5% (inactive): PC-3 prostate; 10 µM unless noted
6.32% (active) and 39.2% (inactive): LOX IMVI melanoma; 10 µM unless noted
3.2% (active) and 27.7% (inactive): U251 CNS; 10 µM unless noted
-4.06% (active) and 46.2% (inactive): UACC-62 melanoma; 10 µM unless noted

Cn1cnc([N+](=O)[O-])c1Sc1ncnc2nc[nH]c12
inactive: HCT-15 colon; 10 µM unless noted 83.6% and 95.5% | HT29 colon; 10 µM unless noted 59.4% and 73.2% | SNB-75 CNS; 10 µM unless noted 39.2% and 58% | SNB-19 CNS; 10 µM unless noted 96.8% and 110% | U251 CNS; 10 µM unless noted 78.6% and 93.7% | PC-3 prostate; 10 µM unless noted 76.6% and 91.5% | SK-MEL-5 melanoma; 10 µM unless noted 77.9% | UACC-62 melanoma; 10 µM unless noted 20.2% and 35.8% | LOX IMVI melanoma; 10 µM unless noted 22.4% and 22.5% | SK-MEL-28 melanoma; 10 µM unless noted 105% and 116% | SK-MEL-2 melanoma; 10 µM unless noted 57.7% and 74.8% | EKVX NSCLC; 10 µM unless noted 83.3% and 109% | SN12C renal; 10 µM unless noted 75.8% and 83.2% | UO-31 renal; 10 µM unless noted 63.4% and 69% | TK-10 renal; 10 µM unless noted 52.8% and 44.3% | ACHN renal; 10 µM unless noted 84% and 121% | CAKI-1 renal; 10 µM unless noted 49.2% and 75.8% | A498 renal; 10 µM unless noted 87.7% and 103% | CCRF-CEM leukemia; 10 µM unless noted 48% and 42.6% | MOLT-4 leukemia; 10 µM unless noted 66.1% and 56.6%

Cc1cccc(/C=C\C(=O)c2ccccc2)c1
inactive: HCT-15 colon; 10 µM unless noted 89% and 101% | HT29 colon; 10 µM unless noted 91.9% and 98.7% | SNB-75 CNS; 10 µM unless noted 90.5% and 112% | SNB-19 CNS; 10 µM unless noted 86.7% and 103% | U251 CNS; 10 µM unless noted 64.8% and 91.7% | PC-3 prostate; 10 µM unless noted 86.3% and 82.7% | SK-MEL-5 melanoma; 10 µM unless noted 106% and 95% | UACC-62 melanoma; 10 µM unless noted 90.2% and 105% | LOX IMVI melanoma; 10 µM unless noted 85.3% and 93.5% | SK-MEL-28 melanoma; 10 µM unless noted 110% and 120% | SK-MEL-2 melanoma; 10 µM unless noted 100% and 103% | EKVX NSCLC; 10 µM unless noted 97.8% and 101% | SN12C renal; 10 µM unless noted 89.7% and 102% | UO-31 renal; 10 µM unless noted 67.3% and 82.2% | TK-10 renal; 10 µM unless noted 86.9% and 96.3% | ACHN renal; 10 µM unless noted 124% and 110% | CAKI-1 renal; 10 µM unless noted 92.8% and 95.1% | A498 renal; 10 µM unless noted 95.2% and 68.2% | CCRF-CEM leukemia; 10 µM unless noted 78.9% and 64.5% | MOLT-4 leukemia; 10 µM unless noted 91.5% and 49.1%

Cc1ccc2nc3c(nc2c1)-c1cccc2cccc-3c12
inactive: HCT-15 colon; 10 µM unless noted 75.1% | HT29 colon; 10 µM unless noted 80.3% | SNB-75 CNS; 10 µM unless noted 94.9% | SNB-19 CNS; 10 µM unless noted 100% | U251 CNS; 10 µM unless noted 78.8% | PC-3 prostate; 10 µM unless noted 87.4% | SK-MEL-5 melanoma; 10 µM unless noted 62.7% | UACC-62 melanoma; 10 µM unless noted 79.6% | LOX IMVI melanoma; 10 µM unless noted 82.6% | SK-MEL-28 melanoma; 10 µM unless noted 102% | SK-MEL-2 melanoma; 10 µM unless noted 107% | EKVX NSCLC; 10 µM unless noted 71.4% | SN12C renal; 10 µM unless noted 81.2% | UO-31 renal; 10 µM unless noted 63.1% | TK-10 renal; 10 µM unless noted 83.5% | ACHN renal; 10 µM unless noted 68.6% | CAKI-1 renal; 10 µM unless noted 79.1% | A498 renal; 10 µM unless noted 83.1% | CCRF-CEM leukemia; 10 µM unless noted 85.7%
